Where “and” joins values, the source holds several entries; their conditions need not be identical. Equal entries are not always repeated. Inconclusive results are not listed. Calls of active or inactive are those of the source. Calls come from the whole dose curve; as a rule, active = well fitted curve in the direction sought with a large enough effect; inconclusive = small, poorly fitted or top-dose-only effect, or another doubt; inactive = no such curve, though single readings can be large; an effect the other way counts as inactive or inconclusive.
Experiments:
[1] = Viability qHTS for spleen associated tyrosine kinase inhibitor (SYKi) drug resistant MV4-11 cells (AID 1963824); note: nearly all actives have a fitted effect of over 35% in size; note: potency is the fitted concentration of half-maximal effect
Method in brief: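 CellTiter-Glo luminescence, read 10 min after reagent addition, reports viability after a 72 hr compound exposure. Cells are an MV4-11 line made resistant to SYK inhibition, seeded at 500 per well onto compound-containing plates.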

[2] = Quantitative highthroughput screen to assess conditional lethalithy of NOMO1 cells grown in RPMI1640 with untreated serum (RPMI+s) (AID 1963876); note: nearly all actives have a fitted effect of over 35% in size; note: potency is the fitted concentration of half-maximal effect;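 for Viability: 100% = DMSO wells and 0% = empty wells without cells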
Method in brief: (§1)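 Each medium arm—HPLM with 10% dialyzed FBS, or RPMI1640 with 5 mM glucose and 10% untreated or dialyzed FBS—was screened against an 11-point, 3-fold compound titration for 48 h at 37 °C, with CellTiter-Glo luminescence as endpoint.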

[3] = Quantitative highthroughput screen to assess conditional lethalithy of SEM cells grown in Human Plasma-Like Medium with dialyzed fetal bovine serum (HPLM+ds) (AID 1963882); note: nearly all actives have a fitted effect of over 35% in size; note: potency is the fitted concentration of half-maximal effect; for Viability: series mostly up to about 46 µM
Method in brief: as §1

[4] = Quantitative highthroughput screen to assess conditional lethalithy of SEM cells grown in RPMI1640 with unreated serum (RPMI+s) (AID 1963883); note: nearly all actives have a fitted effect of over 35% in size; note: potency is the fitted concentration of half-maximal effect;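 for Viability: 100% = DMSO wells and 0% = empty wells without cells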
Method in brief: as §1

[5] = Cellular viability qHTS for adrenocortical cancer (ACC) cell line SW-13 (AID 1963989); conditions: SW-13 ACC cells viability, CellTiter-Glo, 48 h; activity (max response): stronger effect = lower value; note: nearly all actives have a fitted effect of over 65% in size; note: potency is the fitted concentration of half-maximal effect;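 for activity (max response): cells grown in serum-free medium with ITS supplement; % is set by controls: 0 for no effect and ±100 for the full control effect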
Method in brief: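 Compound titrations (up to 46 uM final, in DMSO) were applied to SW-13 cells for 48 h at 37C/5% CO2. Reading used CellTiter-Glo after 20 min at room temperature; fitted curves yielded IC50 and efficacy.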

[6] = Cellular viability qHTS for adrenocortical cancer (ACC) cell line NCI-H295R (AID 1963990); note: nearly all actives have a fitted effect of over 60% in size; note: potency is the fitted concentration of half-maximal effect
Method in brief: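 Readout: CellTiter-Glo luminescence, 20 min RT. Exposure: 48 h, 37C/5% CO2. Cells: NCI-H295R, ITS-DMEM serum-free. Range: up to 46 uM. Analysis: 4PL fit, IC50 plus efficacy.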

[7] = Quantitative highthroughput screen to assess conditional lethalithy of NOMO1 cells grown in RPMI1640 with dialyzed fetal bovine serum (RPMI+ds) (AID 1963877);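 note: series mostly up to about 46 µM; 100% = DMSO control wells and 0% = empty wells; nearly all actives have a fitted effect of over 30% in size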
Method in brief: as §1

[8] = Quantitative highthroughput screen to assess conditional lethalithy of NOMO1 cells grown in Human Plasma-Like Medium with dialyzed fetal bovine serum (HPLM+ds) (AID 1963878); note: nearly all actives have a fitted effect of over 35% in size; note: potency is the fitted concentration of half-maximal effect;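 for Viability: 100% = DMSO wells and 0% = empty wells on each plate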
Method in brief: as §1

[9] = Quantitative highthroughput screen to assess conditional lethalithy of P12 Ichikawa cells grown in Human Plasma-Like Medium with dialyzed fetal bovine serum (HPLM+ds) (AID 1963879); conditions: Potency: viability; note: nearly all actives have a fitted effect of over 35% in size; note: potency is the fitted concentration of half-maximal effect; for Viability: series mostly up to about 46 µM
Method in brief: as §1

[10] = Quantitative highthroughput screen to assess conditional lethalithy of P12 Ichikawa cells grown in RPMI1640 with dialyzed fetal bovine serum (RPMI+ds) (AID 1963880); conditions: Potency: P12-Ichikawa viability; note: nearly all actives have a fitted effect of over 35% in size; note: potency is the fitted concentration of half-maximal effect;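 for Viability: 100% = DMSO wells and 0% = empty wells on each plate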
Method in brief: as §1

[11] = Quantitative highthroughput screen to assess conditional lethalithy of P12 Ichikawa cells grown in RPMI1640 with untreated serum (RPMI+s) (AID 1963881); conditions: Potency: viability; note: nearly all actives have a fitted effect of over 35% in size; note: potency is the fitted concentration of half-maximal effect;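 for Viability: series mostly up to about 46 µM; 100% = DMSO wells and 0% = empty wells without cells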
Method in brief: as §1

[12] = Quantitative highthroughput screen to assess conditional lethalithy of SEM cells grown in RPMI1640 with dialyzed fetal bovine serum (RPMI+ds) (AID 1963884); note: nearly all actives have a fitted effect of over 35% in size; note: potency is the fitted concentration of half-maximal effect;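 for Viability: series mostly up to about 46 µM; 100% = DMSO control wells and 0% = empty wells without cells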
Method in brief: as §1

CN(C(=O)c1ccc(F)cc1C(F)(F)F)C1CCN(c2nnc(-c3ccnn3C)c3ccccc23)CC1
inactive: Potency [2] | Potency [3] | Potency [4] | activity (max response) [5] -13.3% | Potency [6]
active: Potency [1] 18.4 µM

Nc1ncnc2nc(-c3ccc(N4CCOCC4)nc3)cc(-c3cccc(Br)c3)c12
inactive: Potency [7] | Potency [8] | Potency [9] | Potency [10] | Potency [11] | Potency [3] | Potency [4] | Potency [12] | activity (max response) [5] -17.8% | Potency [6]
active: Potency [1] 8.33 µM

C[C@@H]1CC[C@@]2(OC1)OC1CC3C4CC=C5CC(O)CCC5(C)C4CCC3(C)C1[C@@H]2C (some centres undefined)
active: Potency [2] 14.8 µM | Potency [8] 13.2 µM | Potency [9] 11.8 µM | Potency [10] 18.7 µM
inactive: Potency [1] | Potency [6]

O=C(Nc1ccc(Oc2ccnc3[nH]ccc23)c(F)c1)c1cccn(-c2ccc(F)cc2)c1=O
inactive: Potency [2] | Potency [8] | Potency [9] | Potency [10] | Potency [11] | Potency [6]
active: Potency [1] 0.0146 µM | Potency [3] 8.33 µM

CCCCCCCCCCCCCCCC(=O)O[C@H]1[C@@H](O)[C@@H](O)[C@@H]([C@H](NC(=O)[C@@H]2C[C@@H](CCC)CN2C)[C@H](C)Cl)O[C@@H]1SC
inactive: Potency [9] | Potency [10] | Potency [11] | Potency [3] | Potency [4] | Potency [12] | activity (max response) [5] 13.6% | Potency [6]
active: Potency [1] 23.5 µM | Potency [2] 11.8 µM

CCCNCC(O)COc1ccccc1C(=O)CCc1ccccc1 (centres undefined)
active: Potency [1] 15 µM and 16.6 µM
inactive: Potency [7] | Potency [8] | Potency [9] | Potency [10] | Potency [11] | Potency [3] | Potency [4] | Potency [12]

Nc1ccc(C(=O)Nc2cccc(-c3nc(N4CCOCC4)c4oc5ncccc5c4n3)c2)cn1
inactive: Potency [2] | activity (max response) [5] -13.4%
active: Potency [1] 3.66 µM | Potency [3] 20.9 µM | Potency [4] 18.7 µM

COc1ccc(C(=O)CC2(O)C(=O)Nc3c(Cl)ccc(Cl)c32)cc1 (centres undefined)
inactive: activity (max response) [5] -14.9% | Potency [6]
active: Potency [1] 3.26 µM | Potency [2] 9.35 µM | Potency [9] 4.18 µM | Potency [11] 4.69 µM | Potency [3] 4.18 µM | Potency [4] 3.72 µM | Potency [12] 4.18 µM

Cc1cc(Nc2nc(N[C@@H](C)c3ncc(F)cn3)ncc2Cl)n[nH]1
inactive: activity (max response) [5] -20.7%
active: Potency [1] 1.05 µM | Potency [2] 7.43 µM | Potency [3] 5.26 µM | Potency [4] 1.05 µM | Potency [12] 2.64 µM

O=C(NC1CC1)c1cccc(-c2ccc3c(NC(=O)C4CC4)n[nH]c3c2)c1
active: Potency [1] 4.68 µM | Potency [2] 23.5 µM | Potency [9] 10.5 µM | Potency [10] 11.8 µM | Potency [11] 11.8 µM | Potency [3] 16.6 µM | Potency [4] 14.8 µM | Potency [12] 16.6 µM | Potency [6] 15.8 µM

CCOc1cc(CC(=O)N[C@@H](CC(C)C)c2ccccc2N2CCCCC2)ccc1C(=O)O
active: Potency [2] 0.332 µM | Potency [9] 2.35 µM | Potency [10] 3.32 µM | Potency [6] 25.1 µM
inactive: Potency [1] | Potency [3] | Potency [4] | Potency [12]

COc1cc([C@@H]2c3cc4c(cc3[C@H](O)[C@H]3COC(=O)[C@@H]23)OCO4)cc(OC)c1OC
active: Potency [1] 0.372 µM | Potency [2] 0.418 µM | Potency [9] 0.332 µM | Potency [10] 0.469 µM | Potency [11] 0.372 µM | Potency [4] 0.296 µM | Potency [12] 0.264 µM | Potency [5] 0.631 µM | Potency [6] 0.501 µM

COc1cc2nccc(Oc3ccc(NC(=O)C4(C(=O)Nc5ccc(F)cc5)CC4)cc3)c2cc1OC
inactive: Potency [2]
active: Potency [1] 0.0093 µM | Potency [5] 12.6 µM | Potency [6] 10 µM

CN1c2cc(O)c(N=NC(N)=O)cc2CC1S(=O)(=O)O (centres undefined)
inactive: Potency [1] | Potency [2] | Potency [8] | Potency [9] | Potency [10] | Potency [11] | Potency [3] | Potency [4] | Potency [12] | Potency [6]

COc1ccc(C2=N[C@H](c3ccc(Cl)cc3)[C@H](c3ccc(Cl)cc3)N2C(=O)N2CCNC(=O)C2)c(OC(C)C)c1
active: Potency [1] 16.6 µM | Potency [2] 23.5 µM | Potency [9] 10.5 µM | Potency [3] 0.235 µM | Potency [4] 0.418 µM | Potency [12] 0.187 µM

C=CCc1cc(OC)c(O)c(C(=O)NCCO)c1
inactive: Potency [1] | Potency [2] | Potency [8] | Potency [9] | Potency [10] | Potency [11] | Potency [4] | Potency [12] | activity (max response) [5] -2.94% | Potency [6]

CC(=O)SCC(Cc1ccccc1)C(=O)NCC(=O)OCc1ccccc1 (centres undefined)
active: Potency [1] 20.9 µM | Potency [2] 6.62 µM | Potency [8] 5.9 µM | Potency [9] 18.7 µM
inactive: Potency [3] | Potency [4] | activity (max response) [5] -5.9% | Potency [6]

— PubChem BioAssay (NCATS)
